Results from PubChem BioAssay (EPA / NIEHS).
Values joined by “and” are separate entries in the source; they are usually repeats but may differ in a detail not shown here. Equal values may be shown once. Active and inactive are the calls of the source. The calls were made as follows: active = hit-call score of the fitted dose curve at least 0.9, where 1 is the maximum; inactive = score below 0.9.

Read-out: Collagen I, COL1A1 (gene 1277)
Test: BSK_MyoF_CollagenI: BioMAP Diversity Plus: MyoF Assay for Collagen I Biomarker Activity (AID 2284238)
Conditions: primary human lung fibroblasts
Procedure: BSK_MyoF is a cell-based, multiplexed-readout assay that uses lung fibroblasts, […], with measurements taken at 24 hours after chemical dosing in a microplate: 96-well plate.BSK_MyoF_CollagenI is an assay component measured in the BSK_MyoF assay. It measures Collagen I antibody related to regulation of gene expression using ELISA technology.Data from the assay component BSK_MyoF_CollagenI was analyzed at the endpoint, BSK_MyoF_CollagenI, in the positive analysis fitting direction relative to DMSO as the negative control and baseline of activity. Using a type of binding reporter, gain or loss-of-signal activity can be used to understand protein changes. To generalize the intended target to other relatable targets, this assay endpoint is annotated to the 'cell adhesion molecules' intended target family, where the subfamily is 'collagen'.
The levels of cell surface (or secreted, indicated by the prefix "s") biomarker endpoints were measured by ELISA. Overt cytotoxicity to cells in confluent adherent cultures (all systems other than the BT system) was assessed by measuring total protein levels using sulforhodamine B (SRB) staining in parallel cultures at the time of biomarker measurements, indicated as SRB endpoints. For proliferation assays for adherent cell types, individual cell types are cultured at sub-confluence and relative cell numbers quantified by SRB staining at time points optimized for each system (48 h: 3C and CASM3C systems; 72 h: BT and HDF3CGF systems; 96 h: SAg system). SRB was performed by staining cells with 0.1% SRB after fixation with 10% TCA and reading wells at 560 nm.Viability and proliferation of PBMC (T cells) was quantified by Alamar Blue reduction for the SAg and BT systems. For PBMC viability (referred to as PBMC Cytotoxicity within the assay endpoint names), cells were plated (75,000/well in a 96-well plate) and then chemical samples added for 1 h before addition of activators, SEB and TSST-1 (20 ng/mL final concentration each). Cells were incubated for 90 h. Then, Alamar Blue (20 uL/well) (Invitrogen, Cat DAL1100) was added for 6 h, and the plates were read with a fluorescence microplate reader at 546/580 nm (excitation/emission). For PBMC proliferation, cells were plated and activated as above but incubated for only 16 h prior to addition of Alamar Blue. Plates were read after 6 h.

Row | SMILES | outcome | AC50
1 | O=P1(NCCCl)OCCCN1CCCl (stereo not given) | inactive | 
2 | CNC(=O)Oc1cc(C)c(SC)c(C)c1 | inactive | 
3 | CC(C)COP(=O)(OCC(C)C)OCC(C)C | inactive | 
4 | CCC(C)c1cc([N+](=O)[O-])cc([N+](=O)[O-])c1OC(=O)C=C(C)C (stereo not given) |  | 4.1 µM (active)
5 | CCCCCCCCCCCC#N |  | 20.6 µM (active)
6 | CCCOC(=O)c1ccccc1C(=O)OCCC | inactive | 
7 | CC(C)(c1cc(Cl)c(O)c(Cl)c1)c1cc(Cl)c(O)c(Cl)c1 |  | 5.31 µM (active)
8 | Nc1ccc(-c2ccc(N)c(N)c2)cc1N | inactive | 
9 | Oc1cc(Cl)ccc1Cl | inactive | 
10 | CC(C)CCCCCCCOC(=O)c1ccccc1C(=O)OCCCCCCCC(C)C | inactive | 
11 | C=CCN(CC=C)C(=O)C(Cl)Cl | inactive | 
12 | CC(C)(C)C(O)C(Oc1ccc(-c2ccccc2)cc1)n1cncn1 (stereo not given) |  | 36.9 µM (active)
13 | O=c1c2ccccc2c(=O)c2c1cc(Cl)c1[nH]c3c([nH]c12)c(Cl)cc1c(=O)c2ccccc2c(=O)c13 | inactive | 
14 | CC(C)(C)C(=O)CCl | inactive | 
15 | O=C1C(Cl)=C(Cl)C(=O)C(Cl)=C1Cl |  | 16.6 µM (active)
16 | CCc1cc(C)cc(CC)c1-c1c(OC(=O)C(C)(C)C)n2n(c1=O)CCOCC2 | inactive | 
17 | O=[N+]([O-])C=Cc1ccccc1 |  | 14.2 µM (active)
18 | O=C(O)CCCc1ccc(N(CCCl)CCCl)cc1 | inactive | 
19 | O=c1[nH]c(Cl)c(Cl)cc1Cl | inactive | 
20 | Clc1ccc(-c2ccccc2)cc1 | inactive | 
21 | COC(C)(C)CCC[C@H](C)C/C=C/C(C)=C/C(=O)OC(C)C | inactive | 
22 | Cc1ccc(OP(=O)(Oc2ccc(C)cc2)Oc2ccc(C)cc2)cc1 (tested in a mixture with another compound) |  | 32.6 µM (active)
23 | O=S(=O)(c1ccccc1)c1ccccc1 | inactive | 
24 | CC1(C)[C@H](C(=O)O[C@H](C#N)c2cccc(Oc3ccccc3)c2)[C@@H]1C=C(Br)Br | inactive | 
25 | CC(=O)/C=C/c1ccccc1 | inactive | 
26 | O=C1C=CC(=O)C=C1 |  | 31.8 µM (active) and 25.3 µM (active)
27 | CC(C)CCCCCCCOP(=O)(Oc1ccccc1)Oc1ccccc1 |  | 8.57 µM (active)
28 | COCC(=O)N(c1c(C)cccc1C)N1CCOC1=O | inactive | 
29 | c1ccc(Nc2ccc3ccccc3c2)cc1 |  | 31 µM (active)
30 | C=CC(=O)OCC(CC)CCCC (stereo not given) | inactive | 
